Experimental data: publication PMC4552634, “A New Set of Chemical Starting Points with Plasmodium falciparum Transmission-Blocking Potential for Antimalarial Drug Discovery” (PLoS ONE, 2015)
The campaign covered roughly 13,000 compounds. About 3,200 (25%) showed an effect of 50% or more. The list shows a part of the results.

test system: P. falciparum stage V gametocytes; set-up: BacTiter-Glo ATP luminescence viability of purified stage V gametocytes in 384-well plates, per cent inhibition versus DMSO; conditions: 48 h, 5 µM; inhibitor

How did the “% Inhibition” value turn out when `CN(C(=O)c1cc2c(-c3cncnc3)cccc2[nH]1)c1ccccc1` [TCMDC-134637] was run?
Its value is 36.22%.

`CCCCN1C(=O)C2CC(=O)CC(C3CCCCC3)C2C1=O` (stereo not drawn) [TCMDC-139128] was tested. Which “% Inhibition” value did it give?
Its value is 18.42%.

For `CCOc1cc(C)ccc1C1CCN(CCCCNC(=O)c2coc(-c3ccc(Cl)cc3)c2)CC1` [TCMDC-138530], which “% Inhibition” value is on record?
The value was -52.9%.

With `O=C(Cn1c(CCc2cccc(F)c2F)nc(=O)c2ccccc21)N(Cc1ccc(-c2ccc(C(F)(F)F)cc2)cc1)C1CCN(C2CCOCC2)CC1` [TCMDC-136502] as the compound, how does the “% Inhibition” value read?
Its value is 73.92%.

`O[C@H]1[C@H](OCc2ccc(-c3ccccc3)cc2)CC[C@@H]1N1CCCCC1` [TCMDC-132078] was tested. Which “% Inhibition” value did it give?
The value was -8.021%.

For `COc1ccc2nccc(N3CCC(CCNCc4ccc5c(n4)NC(=O)CO5)CC3)c2n1` [TCMDC-141943], which “% Inhibition” value is on record?
The value was 5.733%.

Which “% Inhibition” value does the source give for `CCCNCc1ccc(-c2ccc(CN(CCOC)C(=O)c3ccccc3)cc2)nc1` [TCMDC-141540] here?
The value was 44.11%.

Which “% Inhibition” value does the source give for `Cc1cc2c(cc1C(F)(F)F)N(C(=O)Nc1ccc(OCCN(C)C)c(C(F)(F)F)c1)CC2` [TCMDC-139850] here?
The value was 18.6%.

For `Cc1ccc(CON2C(N)=NC(N)=NC2(C)C)cc1C` [TCMDC-131660], which “% Inhibition” value is on record?
The value was 9.174%.

Which “% Inhibition” value does the source give for `O=C(NCCN1CCOCC1)c1csc(C2CCCN(C(=O)c3ccc(O)c(-c4cc(Cl)cc(Cl)c4)c3)C2)n1` (stereo not drawn) [TCMDC-140155] here?
The value was 11.07%.

With `CCNC(=O)Nc1ccc(-c2cnc(N)c(-c3nc4ccc(OC)cc4[nH]3)c2)cc1` [TCMDC-135321] as the compound, how does the “% Inhibition” value read?
The value was -14.13%.

How did the “% Inhibition” value turn out when `ON=C(c1nc2ccccc2[nH]1)c1nc2ccccc2[nH]1` [TCMDC-125758] was run?
The value was 102.3%.

`COc1ccccc1CCNc1nc(C)cc(N[C@@H](CC(C)C)C(=O)NCCc2ccccc2)n1` [TCMDC-134807] was tested. Which “% Inhibition” value did it give?
Its value is 30.27%.

How did the “% Inhibition” value turn out when `O=C(Nc1cc(Oc2ccc(O)cc2)cc([N+](=O)[O-])c1)c1cc(-c2ccc(F)cc2)no1` [TCMDC-125444] was run?
The value was -44.25%.

With `O=S(=O)(NCCN1CCCC1)c1cccc(-c2ccc(CNCc3ccccc3)cc2)c1` [TCMDC-132240] as the compound, how does the “% Inhibition” value read?
The value was 108.6%.

Which “% Inhibition” value does the source give for `CCCC1(NC[C@@H](O)[C@H](Cc2ccccc2)NC(=O)c2cc(NCC)cc(N3CCCCS3(=O)=O)c2)CCC1` [TCMDC-135374] here?
Its value is 23.04%.

For `CCOc1c(Br)cc(C)cc1CNCCCNc1nc2ccccc2[nH]1` [TCMDC-140090], which “% Inhibition” value is on record?
Its value is 7.25%.

How did the “% Inhibition” value turn out when `Clc1ccc(OCc2ccccc2)c(-c2nc(-c3nc4ncc(Br)cc4[nH]3)cs2)c1` [TCMDC-136729] was run?
The value was -65.34%.

Which “% Inhibition” value does the source give for `O=C(NC1CCC(CCN2Cc3cccc(F)c3C2)CC1)c1cccc(-c2cccnc2)c1` (stereo not drawn) [TCMDC-139623] here?
The value was -21.05%.

`O=C(Nc1ccc(C(F)(F)F)cc1)c1ccc(S(=O)(=O)NCC2CCCN(CC3CCCCC3)C2)cc1` (stereo not drawn) [TCMDC-133680] was tested. Which “% Inhibition” value did it give?
The value was -21.48%.

`Nc1cc(C(F)(F)F)ccc1Cl` [TCMDC-123950] was tested. Which “% Inhibition” value did it give?
Its value is 13.58%.

Which “% Inhibition” value does the source give for `Cc1[nH]c(CNCCCNc2cc(=O)c3ccccc3[nH]2)c(Br)c1Br` [TCMDC-139780] here?
The value was -12%.

How did the “% Inhibition” value turn out when `O=C(NC1CCCCN(Cc2ccccc2O)C1)c1cc(F)cc(F)c1` (stereo not drawn) [TCMDC-141742] was run?
Its value is 24.3%.

`CCC(CC)N1CCN(CC(=O)Nc2ccc([N+](=O)[O-])cc2C(=O)Nc2cccc(OC)c2)CC1` [TCMDC-123679] was tested. Which “% Inhibition” value did it give?
Its value is -23.44%.

With `COc1cc(NC(=O)/C=C/c2ccccc2OC(F)(F)F)cc(OCCN2CCC(O)(c3ccccc3)CC2)c1` [TCMDC-140935] as the compound, how does the “% Inhibition” value read?
The value was -5.416%.

With `Cn1c(-c2ccccc2)cc2c3c(N)nc(N)nc3ccc21` [TCMDC-137985] as the compound, how does the “% Inhibition” value read?
Its value is 110.7%.

`O=C(Nc1ccc(C(=O)N2CCN(CCN3CCN(c4cccc(C(F)(F)F)c4)CC3)CC2)cc1)c1ccc(OC(F)(F)F)cc1` [TCMDC-138147] was tested. Which “% Inhibition” value did it give?
The value was -46.71%.

`CC(Cc1ccc(CNC(=O)c2ccc(CC(C)NCCc3cccc(Cl)c3)cc2)cc1)NCCc1cccc(Cl)c1` (stereo not drawn) [TCMDC-139659] was tested. Which “% Inhibition” value did it give?
Its value is 108.3%.

For `CC1=C(C(=O)Nc2ccc(Cl)cc2)C(c2ccncc2)n2nc(C(F)(F)F)nc2N1` (stereo not drawn) [TCMDC-124419], which “% Inhibition” value is on record?
The value was -9.933%.

`COCCNCc1cccc(-c2ccc3c(Nc4ccc(Oc5cccnc5)cc4)ccnc3c2)c1` [TCMDC-138487] was tested. Which “% Inhibition” value did it give?
The value was 75%.

For `O=C(Nc1cc(Cl)ccc1Cl)N[C@H]1CCN(CCCCCNC(=O)C2CC2c2ccc(Cl)c(Cl)c2)C1` (stereo partly drawn) [TCMDC-136265], which “% Inhibition” value is on record?
The value was 55.1%.

`O=C(NCCCCN1CCN(c2cccc3ccccc23)CC1)c1ccc(NC(=O)c2ccc(Cl)cc2)cc1` [TCMDC-138514] was tested. Which “% Inhibition” value did it give?
The value was -0.4742%.

With `Cc1cccc2[nH]c(-c3cccc(-c4ccc(NC(=O)Nc5ccc(Cl)c(Cl)c5)cc4)c3)nc12` [TCMDC-133275] as the compound, how does the “% Inhibition” value read?
The value was -0.4815%.

With `O=C(Nc1ccc2c(c1)OCO2)NC1CCN(c2ccnc(Nc3ccc(F)cc3)n2)C1` (stereo not drawn) [TCMDC-133605] as the compound, how does the “% Inhibition” value read?
Its value is -89.44%.

Which “% Inhibition” value does the source give for `N#Cc1ccc2c(c1)CCN(CCC1CCC(NC(=O)Nc3ccncc3)CC1)C2` (stereo not drawn) [TCMDC-139300] here?
The value was -15.77%.

How did the “% Inhibition” value turn out when `COc1ccc2nccc([C@@H](O)CN3CCC(CO)(NCc4cc5ccccc5o4)CC3)c2c1` [TCMDC-140494] was run?
The value was 12.97%.

Which “% Inhibition” value does the source give for `COc1cc(C2CCN(CCCCNC(=O)c3ccc(NC(=O)c4cc(C(F)(F)F)cc(C(F)(F)F)c4)cc3)CC2)ccc1OC(C)C` [TCMDC-138285] here?
The value was 55.31%.

How did the “% Inhibition” value turn out when `COc1ccc(-c2ccc(NC(=O)c3cccc(C#N)c3)cc2)cc1CN1CCN(C)CC1` [TCMDC-132532] was run?
The value was 1.481%.

`Cc1cc(NN=Cc2ccccc2Cl)c2ccccc2n1` [TCMDC-142059] was tested. Which “% Inhibition” value did it give?
Its value is -35.38%.

`O=C(/C=C/c1ccc(Cl)c(Cl)c1)N1CCC(CN2CCC(c3c(-c4ccc(F)cc4)[nH]c4ccccc34)CC2)CC1` [TCMDC-140654] was tested. Which “% Inhibition” value did it give?
Its value is 18.04%.

`COc1ccccc1-n1c(-c2ccc3ccccc3c2)csc1=NC(=O)c1ccccc1` [TCMDC-125668] was tested. Which “% Inhibition” value did it give?
Its value is -1.763%.

With `Nc1ncc(Cc2cc(Cl)c(N)c3ncccc23)c(N)n1` [TCMDC-137889] as the compound, how does the “% Inhibition” value read?
The value was 44.6%.

Which “% Inhibition” value does the source give for `CCCc1ccc(S(=O)(=O)NC2CCN(C(=O)Nc3ccc(I)cc3)CC2)cc1` [TCMDC-139436] here?
The value was 4.903%.

With `O=C(Nc1cccc(C(F)(F)F)c1)c1cccc(S(=O)(=O)NCC2CCN(CC3CCCCC3)CC2)c1` [TCMDC-133684] as the compound, how does the “% Inhibition” value read?
The value was -26.22%.

How did the “% Inhibition” value turn out when `C=CCn1ccc2c3c(N)nc(N)nc3ccc21` [TCMDC-137995] was run?
Its value is 79.96%.

Which “% Inhibition” value does the source give for `CC(C)CNCc1ccc(-c2cccc(CN(C(=O)CCC3CCCC3)C3CCN(Cc4ccccc4)CC3)c2)cc1` [TCMDC-140551] here?
Its value is 80.54%.

How did the “% Inhibition” value turn out when `COc1cc(C=CC(=O)N2CCC(CN3CCC(c4c[nH]c5ccccc45)CC3)CC2)ccc1O` [TCMDC-139913] was run?
The value was -95.05%.

`CC(=O)C1(c2ccccc2)CCN(CCC2(c3ccc(Cl)c(Cl)c3)CN(C(=O)c3cccc(Cl)c3)CCO2)CC1` (stereo not drawn) [TCMDC-135347] was tested. Which “% Inhibition” value did it give?
Its value is -30.91%.
